# This is a sample that favours compounds with a hit; in the whole collection about 27% have one here.
# CYP2C19 inhib = blockers of cytochrome P450 2C19 activity – biochemical, luminescence, ADME assay, primary screen; CYP2C19 Supersomes, luciferin-H EGE luminescence, 30 min; inhibition, % at 5 µM; actives 21% (n = 96,000); AID 778, 2007;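 active = CYP2C19 inhibition above a set limit at 5 µM in the primary screen, cut at about 50% in these data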;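 note: plate controls were negative control wells for no effect and 2.5 mM tranylcypromine positive control for full effect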
# CYP2C9 act = human CYP2C9 activators, primary screen, biochemical, luminescence; Cytochrome P450 2C9 (Homo sapiens), P11712; recombinant CYP2C9, luciferin-H conversion; active compounds read high; factor 1 = untreated enzyme, 0 = blocked; activation factor at 5 µM; actives 1.4% (n = 96,000);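 active = activation factor of 2 or more for CYP2C9 at a 5 µM dose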;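 note: 0 = sulfaphenazole-blocked wells and 1 = vehicle-only wells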
# Target sequence (P11712 whole entry, looked up): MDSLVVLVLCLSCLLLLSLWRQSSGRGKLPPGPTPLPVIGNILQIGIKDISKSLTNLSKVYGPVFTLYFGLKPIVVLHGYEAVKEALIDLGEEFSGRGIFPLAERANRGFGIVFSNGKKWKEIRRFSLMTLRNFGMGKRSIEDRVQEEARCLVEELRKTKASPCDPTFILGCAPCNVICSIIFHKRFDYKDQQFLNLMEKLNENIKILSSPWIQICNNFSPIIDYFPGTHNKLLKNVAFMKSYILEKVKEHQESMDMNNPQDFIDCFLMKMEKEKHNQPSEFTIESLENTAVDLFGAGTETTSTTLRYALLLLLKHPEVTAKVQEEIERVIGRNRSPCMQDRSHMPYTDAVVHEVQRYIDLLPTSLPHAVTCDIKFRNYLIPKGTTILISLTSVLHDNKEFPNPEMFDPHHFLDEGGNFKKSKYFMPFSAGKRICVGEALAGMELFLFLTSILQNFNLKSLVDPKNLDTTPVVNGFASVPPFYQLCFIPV
# CYP2C19 act = human CYP2C19 activators, primary screen, biochemical, luminescence; Cytochrome P450 2C19 (Homo sapiens), P33261; recombinant CYP2C19, luciferin-H EGE luminescence; active compounds read high; 0 = fully inhibited enzyme, 1 = untreated enzyme; activation factor at 5 µM; 96,000 tested, under 10 active;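 active = activation factor of at least 2 at 5 µM in the primary screen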;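 note: 0 = wells with 2.5 mM tranylcypromine and 1 = vehicle-only wells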
# sEH act = soluble epoxide hydrolase activators, primary screen, biochemical, human sEH; Bifunctional epoxide hydrolase 2 (Homo sapiens), P34913; purified human sEH enzymatic activity, activator screen; activation, % at 2 µM; actives 0.04% (n = 91,000); in the data active = activation above about 37%
# sEH inh = soluble epoxide hydrolase inhibitors, primary screen, biochemical, human sEH; inhibition, % at 2 µM; Bifunctional epoxide hydrolase 2 (Homo sapiens), P34913; actives 0.34% (n = 91,000); recombinant human sEH enzymatic activity assay; AID 707, 2007; in the data active = inhibition above about 80%
# CYP2C9 inh = blockers of cytochrome P450 2C9 activity – biochemical, luminescence, ADME assay, primary screen; P11712; CYP2C9 Supersomes, luciferin-H conversion; inhibition, % at 5 µM; actives 20% (n = 96,000);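 active = blocking of liver enzyme CYP2C9 beyond about 50% at 5 µM, limit read from the data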
# An asterisk follows results filed as active; . = no result given.
SMILES,CYP2C19 inhib,CYP2C9 act,CYP2C19 act,sEH act,sEH inh,CYP2C9 inh
COc1ccc(OC(C)C(=O)Nc2cccc(OC)c2)cc1 (stereo unspecified),87*,0.3,0.1,-22,20,75*
Nc1cc(C2CCCC2)nn1-c1ccccc1,92*,0.7,0.1,.,.,35
COC(=O)C1CCN(Cc2ccc(C)cc2)CC1,85*,0.9,0.1,2,-4,12
CN(C)c1oc(-c2ccc(OCc3ccccc3)cc2)nc1C#N,80*,0.9,0.2,-1,4,15
COc1ccc(-n2c(NCCN(C)C)nc3sc4c(c3c2=O)CCCCC4)cc1,10,0.7,0.9,-14,15,30
COc1cccc(CNS(=O)(=O)c2cccc(S(=O)(=O)N3CCOCC3)c2)c1,57*,0.6,0.4,-3,2,37
COc1ccccc1NC(=O)CCN1CCCCCC1,0,0.9,1,18,-19,6
COC(=O)CSc1snnc1-c1ccc(F)cc1,66*,0.9,0.3,6,-10,5
Cn1c(=O)[nH]c(=O)c2c1nc(N1CCCCCC1)n2CCSc1nc2ccccc2[nH]1,-5,0.7,1,.,.,27
CCc1ccc(NC(=O)c2ccc(C3SCC(=O)N3CCc3ccccc3)cc2)cc1 (stereo unspecified),47,0.3,0.5,-16,17,66*
CN(C)CCNC(=O)C1CC(=O)N(c2ccc(F)c(Cl)c2)C1 (stereo unspecified),8,1.3,0.9,11,-12,-28
CC(=O)c1cccc(NC(=O)C2CC(=O)N(Cc3ccccc3)C2)c1 (stereo unspecified),34,0.7,0.7,-6,7,25
CC(=O)NCCn1c(SCC(=O)OCc2ccccc2)nc2ccccc2c1=O,86*,0.5,0.1,2,-2,52*
Cc1cccc(C(=O)NN2C(=O)C3C(c4ccccc4)C=CC(c4ccccc4)C3C2=O)c1 (stereo unspecified),49,0.5,0.5,-12,12,49
CCC(=O)c1cc(F)c(N2CCN(C(=O)Cc3ccccc3)CC2)cc1C,85*,0.2,0.2,1,-2,84*
COC(=O)c1sc(NC(C)=O)c(C(=O)OC)c1C,-3,1,1,.,.,2
c1ccc(CSc2nnnn2-c2ccccc2)cc1,71*,0.6,0.3,-1,-2,38
CCOc1cc(CNCC2CCCO2)cc(Br)c1OCC(N)=O (stereo unspecified),-1,1,1,2,-2,0
CCN(CCNC(=O)C1CCN(S(=O)(=O)c2cccc3cccnc23)CC1)c1ccccc1,32,3*,0.7,.,.,-199
Cn1c(C(=O)N2CCCC(C(=O)NCCCSC3CCCCC3)C2)cc2sccc21 (stereo unspecified),47,0.2,0.5,-92,92*,82*
CC(=O)Nc1cc(-c2nn(C)c(=O)c3ccccc23)ccc1N1CCCCC1,20,0.4,0.8,3,0,57*
CC(c1ccccc1)N1C(=O)c2ccccc2C1O (stereo unspecified),66*,0.9,0.3,-7,4,8
COc1ccc(OC)c(S(=O)(=O)Nc2ccc(F)cc2)c1,52*,1,0.5,-14,16,3
Cc1ccc(N2CC(C(=O)NCc3cccs3)CC2=O)cc1 (stereo unspecified),13,1.1,0.9,.,.,-14
COc1ccc(C(CNC(=O)c2cc(C)oc2C)N2CCOCC2)cc1 (stereo unspecified),60*,0.9,0.4,-10,11,8
SMILES,CYP2C19 inhib,CYP2C9 act,CYP2C19 act,sEH act,sEH inh,CYP2C9 inh
COc1cccc(NC(=O)N2CCN(c3cccc(C)c3)C(C)C2)c1 (stereo unspecified),59*,1.2,0.4,-8,9,-16
COCCNC(=O)CNS(=O)(=O)c1ccc2nc(C)sc2c1,-5,1.1,1,5,-1,-5
C=CCOc1ccc(CN(C)CC(=O)N(CC(C)C)c2c(N)n(CC(C)C)c(=O)[nH]c2=O)cc1,18,0.8,0.8,7,-4,18
CCOCC(=O)Nc1nc2ccccc2s1,.,.,.,0,3,.
Cc1c(CN(C)CCc2ccccc2)c(=O)n(-c2ccccc2)n1C,-13,1.2,1.1,.,.,-16
COc1ccc(C)cc1S(=O)(=O)N(CC(=O)O)c1ccc(F)cc1,0,0.7,1,22,-22,28
O=C(CCc1n[nH]c(=O)[nH]c1=O)N1CCOCC1,-7,1,1.1,13,-16,-2
CC(C)(C)n1nc2c(c1NC(=O)c1ccc(S(=O)(=O)N3CCCC3)cc1)CSC2,-11,0.6,1.1,-3,4,36
COc1ccc(C(=O)Nn2c(SCc3ccc([N+](=O)[O-])cc3)nc3ccccc3c2=O)cc1,34,0.2,0.7,-19,22,84*
COc1ccc2nc(NC(=O)CSc3nc(C)cc(=O)[nH]3)sc2c1,22,0.5,0.8,0,-2,52*
CN(C)S(=O)(=O)Oc1cccc(C(=O)Nc2cccc(Cl)c2)c1,70*,0.2,0.3,-33,33,82*
Cc1cccc(-c2nnc3sc(-c4ccccc4)nn23)c1,29,0.9,0.7,7,-9,12
CCSc1c(-c2ccccc2)nc2c(C)cccc2c1C(=O)O,-1,0.2,1,12,-13,78*
CCn1c(C(=O)N2CCCC(C(=O)NCCc3ccc(C)cc3)C2)cc2sccc21 (stereo unspecified),25,0.5,0.8,-70,71,50*
O=[N+]([O-])c1ccc(N2CCN(S(=O)(=O)c3ccccc3)CC2)cc1NCCN1CCOCC1,55*,0.3,0.5,-9,10,70*
c1ccc2[nH]c(SN3CCOCC3)nc2c1,-17,1.1,1.2,4,-5,-12
Cc1nn(C(=O)c2ccccc2)c2c1C(=O)CC(C)(C)C2,80*,0.3,0.2,1,-6,69*
Cc1cc2c3nonc3ccc2n1C,22,1.1,0.8,3,-3,-13
CCOc1ccc(-c2nc(CSc3nnc(C)s3)cs2)cc1OC,22,0.9,0.8,-8,6,10
CCOc1cccc(OCCCCn2ccnc2)c1,99*,0.1,0,-4,6,89*
N#Cc1ccccc1Cn1c(=O)n(Cc2ccc(C(=O)NCc3ccco3)cc2)c(=O)c2sccc21,-8,0.6,1.1,.,.,36

# Screening results from PubChem BioAssay.
